# This is part of a sample that, as a whole, favours compounds with a hit. Of some 83,000 tested, about 20% had one in any assay.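 Cells were grown in 96-well plates and exposed to the test compound at a single concentration for 48 hours; results are reported as percent growth, with values below 10 considered active.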 A number with no mark means an inactive call. Calls of active or inactive are those of the source.
# Tests used:
# Assay in all cases: NCI-60 one-dose screen, 48 h (100 = growth as untreated, 0 = no growth, -100 = all killed)
# Settings in all cases: 10 µM unless noted
# T-47D breast = system: T-47D breast
# BT-549 breast = system: BT-549 breast
# MDA-MB-435 melanoma = system: MDA-MB-435 melanoma
# SW-620 colon = system: SW-620 colon
# MCF7 breast = system: MCF7 breast
# HCT-116 colon = system: HCT-116 colon
# HCC-2998 colon = system: HCC-2998 colon
# KM12 colon = system: KM12 colon
SMILES,growth (T-47D breast),growth (BT-549 breast),growth (MDA-MB-435 melanoma),growth (SW-620 colon),growth (MCF7 breast),growth (HCT-116 colon),growth (HCC-2998 colon),growth (KM12 colon)
CCCCCc1ccc(S(=O)(=O)Nc2ccc3nc(N)oc3c2)cc1,36.1%,61.9%,50.3%,76.8%,31.8%,43%,98.5%,64.1%
S=c1ccnc[nH]1,125%,106%,113%,108%,107%,96.8%,104%,109%
O=C1C=C(SCCO)C(=O)c2ccccc21,-1.68% (active),-26.5% (active),-88.3% (active),-52.6% (active),-55.1% (active),-48.5% (active),78.3%,83.4%
O=C(NCCNC(c1ccccc1)C(NCCNC(=O)c1ccccc1)c1ccccc1)c1ccccc1 (stereo not drawn),97.8%,96.4%,114%,57.8%,70.7%,53.8%,105%,100%
COc1ccc(-c2nc(SCC(=O)Nc3nc4ccc(C)cc4s3)[nH]c(=O)c2C#N)cc1OC,94.8%,97.8%,101%,96.2%,95.6%,94.8%,105%,102%
CN1CCN(c2ccc(NC3=CC(=O)c4ncncc4C3=O)cc2)CC1,-48.2% (active),-90.9% (active),-90.3% (active),-64.1% (active),-64.3% (active),-53.6% (active),-78.2% (active),-75.9% (active)
C#CCOc1ccc2nc(CCl)c(Cl)c(Nc3cccc(C(F)(F)F)c3)c2c1,65.9%,60.6%,84.1%,66.4%,40.7%,64%,98.3%,93.6%
O=C(O)c1cn(C2CC2)c2cc(N3CCN(C(=O)N/N=C/c4cccc5ccccc45)CC3)c(F)cc2c1=O,89.9%,6.18% (active),104%,109%,98.2%,14.8%,107%,101%
CCN(CC)CCOc1ccc(C(=O)/C=C\c2ccc(Cl)cc2Cl)cc1,29.9%,31.6%,27.3%,-55.1% (active),-48.1% (active),-90.2% (active),24.2%,-43.2% (active)
COc1cc2c(cc1-c1c(C)noc1C)ncc1nc(CN3CCOCC3)n([C@H](C)COC(F)F)c12,13%,55.5%,35.8%,62.9%,13.2%,41.3%,32%,34.9%
COc1ccc(/C=C(\C(=O)NCc2cccnc2)S(=O)(=O)c2ccccc2)cc1OC,12.1%,35.5%,-8.51% (active),11.9%,12.9%,15%,96.6%,52.8%
Cc1cccc(NC(=O)Cn2cc(CN3CCN(c4ccnc5cc(Cl)ccc45)CC3)nn2)c1,83.8%,86.2%,93.4%,90.1%,88.2%,95.3%,102%,81.6%
O=c1cc(CP(=O)(O)O)c2cc(O)c(-c3ccccc3)cc2o1,101%,108%,99.2%,98.3%,96.9%,108%,102%,105%
O=C(Nc1ccccc1O)c1ccc(CNc2ccnc(C(F)(F)F)c2)cc1,32.1%,47.4%,45.3%,72.8%,50.1%,42.2%,99.6%,62.6%
N#Cc1ccc(O)c(C2=NCC(c3ccc(-c4ccccc4)cc3)O2)c1 (stereo not drawn),-1.94% (active),16.3%,26.8%,23.9%,10.3%,9.12% (active),34.8%,16.6%
CCOC(=O)C1=C(CC(O)c2ccc(OC)cc2OC)NC(=O)NC1c1ccccc1 (stereo not drawn),110%,102%,99.4%,115%,120%,89.2%,90.6%,115%

SMILES,growth (T-47D breast),growth (BT-549 breast),growth (MDA-MB-435 melanoma),growth (SW-620 colon),growth (MCF7 breast),growth (HCT-116 colon),growth (HCC-2998 colon),growth (KM12 colon)
COC(=O)c1nc(-c2ccccc2)oc1S(=O)(=O)N1CCCC(C)C1 (stereo not drawn),69.2%,75%,84.5%,35.4%,47.3%,63.9%,104%,97.7%
N#Cc1c(-c2ccccc2)nc2c(c(-c3ccc(Cl)cc3)nn2-c2ccccc2)c1-c1ccc([N+](=O)[O-])cc1,90.2%,111%,103%,96.1%,91.7%,88.9%,120%,102%
N=C(N)c1ccc(-c2ccc(-c3cc(Cl)cc(Cl)c3)s2)s1,-50% (active),87.8%,-69.7% (active),-39.8% (active),-64.2% (active),-52.5% (active),-59.9% (active),-58.6% (active)
C1CCC(N2CN3c4nonc4N4CN(C5CCCCC5)CN5c6nonc6N(C2)C3C45)CC1 (stereo not drawn),95.3%,99.8%,100%,92.8%,89.1%,101%,98.4%,98.8%
O=c1oc2c(cc1-c1ccccc1)c(=O)[nH]c1ccccc12,95.4%,97.5%,97.7%,105%,87.3%,97.1%,105%,101%
CC1=C(Cl)C(=O)c2cc(C)ccc2C1=O,96.9%,97.9%,105%,105%,91.2%,106%,104%,102%
Cc1ccc(C)c2c1sc1nc(N3CCOCC3)c(C#N)c(=O)n12,73.4%,90.9%,118%,105%,51.5%,88.6%,109%,63.1%
C#COc1cccc(Nc2ncnc3cc(NC(=O)[C@H](C)Cl)ccc23)c1,6.76% [6.25 µM] (active),9.94% [6.25 µM] (active),-25.1% [6.25 µM] (active),14.5% [6.25 µM],11.3% [6.25 µM],7.41% [6.25 µM] (active),5.81% [6.25 µM] (active),17.8% [6.25 µM]
Cn1c(=O)[nH]c(=O)c2nc3c(nc21)-c1ccccc1C3=O,103%,104%,100%,105%,87.2%,102%,101%,103%
CCCCCCCCCCCCCCCCCCOc1ccccc1CC(=O)NCC[N+](C)(C)C,73.2%,57.6%,73.1%,45.1%,57.6%,45.2%,29.9%,-27% (active)
N#Cc1nn(-c2cc(=O)[nH]c3ccc(Br)cc23)c(N)c1C#N,56.1%,85.1%,95.5%,83.5%,104%,85.7%,78.5%,109%
COc1cc(C=C2C(=O)NC(=S)NC2=O)cc(CN2CCCC2)c1O,110%,114%,100%,108%,96.1%,113%,110%,110%
C=C(C)[C@@H]1CC[C@]2(C(=O)N3CCNCC3)CC[C@]3(C)[C@H](CC[C@@H]4[C@@](C)(CCC(=O)N5CCNCC5)[C@H](C(=C)C)CC[C@]43C)[C@@H]12,103%,88.5%,74%,-14.4% (active),26.4%,-56.1% (active),81%,51.2%
O=C(Nc1ccc(Oc2cccc(Cl)c2)c(Cl)c1)c1cccnn1,72.4%,98.5%,77.6%,105%,91.7%,66.7%,95.2%,85.3%
COc1cc(/C=C/c2cc(/C=C/c3ccc(O)c(OC)c3)n(C(=O)Nc3ccc(Cl)cc3)n2)ccc1O,18.5%,-14.4% (active),2.46% (active),9.56% (active),5.36% (active),4.61% (active),4.55% (active),3.53% (active)
